Only some compounds are listed: those with a hit (about 6.2% of all), similar ones and a draw of the others.
GRIN3A LBD mod – modulators (binders) of human NR3A ligand-binding domain. NR3A LBD differential scanning fluorimetry, Tm shift; 0% = protein alone, 100% = glycine-bound protein. Tm shift relative to glycine control, % at 25 µM. 340,000 compounds, 2.5% hits;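 active = melting temperature shift of at least 10% of the positive control shift, at one fixed dose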
AHR activator – activators of human aryl hydrocarbon receptor; activation, % at 5 µM; P35869; 320,000 compounds, 2.5% hits; AHR-responsive luciferase reporter cells, luminescence; in the data active = activation above about 47%
H9c2 protect – modulators protecting cardiomyocytes from myocardial damage. H9c2 cardiomyocytes, H2O2 injury protection, ATPLite, 2 h. protection from H2O2 cell death, % at 20 µM. 360,000 compounds, 0.63% hits. AID 588492;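 active = compounds giving at least 50% protection of heart cells from peroxide-induced death in the single-dose screen, raw or plate-pattern-corrected value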
AI-2 QS mod – modulators of Vibrio harveyi AI-2 quorum sensing system; 300,000 compounds, 0.4% hits; Vibrio harveyi JMH597 AI-2 luminescence/OD600 ratio, 9 h; stronger effect = lower value; strain lacks LuxN and CqsS sensors; 0 = neutral-control median; activity change, % at 7.5 µM; in the data active = activity change below about -75%, passing the limit was not always enough;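 also: luminescence divided by OD600 gain over 9 h not by final OD600 alone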
Mot1-301 SUMO – inhibitors of SUMOylation pathway: yeast Mot1-301 growth rescue; AID 2716; 320,000 compounds, 1% hits; S. cerevisiae Mot1-301 growth rescue, ATP luminescence, 38.5C; percent above DMSO median, 100 means doubled; growth rescue, % at 18.8 µM;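 active = every valid replicate shows activation above 250% relative to neutral control wells; inactive = the rest, any valid replicate at or below 250%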
NTR1 agonist – NTR1 (human) agonism. NTR1-U2OS beta-arrestin-GFP spot imaging, agonist mode. activation, % at 20 µM. 330,000 compounds, 0.17% hits;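 active = activation at or above 40% of the spot to cytoplasm intensity ratio, with at least 20 cells analyzed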
NTR1 ag conf – NTR1 (human) agonism, confirmed. shares compounds with NTR1 agonist. activation, % at 20 µM. AID 504550. NTR1-U2OS beta-arrestin-GFP translocation imaging. 480 compounds, 38% hits;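 active = mean activation at 20 µM of at least 40%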
Numbers stand for hits; – = inactive; · = no result shown.

SMILES	GRIN3A LBD mod	AHR activator	H9c2 protect	AI-2 QS mod	Mot1-301 SUMO	NTR1 agonist	NTR1 ag conf
O=C(CN1CCN(C(=O)c2ccc(-c3nc4ccccc4s3)o2)CC1)Nc1ccccc1Cl	–	·	–	·	·	48	–
O=C(/C=C/c1cccc(F)c1)Nc1nccs1	–	–	–	–	–	–	·
COc1cc(CC(NC(C)=O)C(=O)NC2CCN(C(=O)Nc3ccccc3C)CC2)cc(OC)c1 (stereo not given)	–	–	–	–	–	42	–
CCN(CC)C(=O)c1[nH]cnc1C(=O)NCCCCCNC(=O)OC(C)(C)C	–	–	–	·	–	–	·
Cc1ccc(N2C(=O)C(Cl)=C(N3CCN(C)CC3)C2=O)c(C)c1	–	–	–	–	·	–	·
Cc1c(Cl)cccc1NC(=O)CNc1cccc(C(F)(F)F)c1	–	–	–	–	–	–	·
Cc1ccc2c(c1)c1c(n2CC(O)CNC2CCCCC2)CCCC1 (stereo not given)	–	–	–	–	–	42.0	52.9
CC[C@]1(C(=O)OC)[C@H]2C(=O)N(C)C(=O)[C@H]2[C@H]2CN(C)C(=NC3CCCCC3)N21	–	·	–	·	·	–	·
COc1ccc(Nc2nc(NCCO)nc(N3CCCC3)n2)cc1	–	–	–	–	–	–	·
C[C@H](NC(=O)c1nc[nH]c1C(=O)NCc1ccc(CNC(=O)OC(C)(C)C)cc1)C(=O)OCc1ccccc1	–	–	–	·	–	55	56
CCOc1ccc(OCC(=O)NCc2n[nH]c(=O)c3ccccc23)cc1	–	–	–	–	·	–	·
Cc1ccc(S(=O)(=O)Nc2ccc3c4c(cccc24)CC3)c(C)c1	–	–	–	–	–	41.2	–
CCN(CC)CCNC(=O)c1ccc(NC(=O)c2cccc(-n3cnnn3)c2)cc1	–	–	–	–	–	–	·
CCCCCn1c(N2CCC(Cc3ccccc3)CC2)nc2c1c(=O)[nH]c(=O)n2C	–	–	–	–	–	41	50
CC(C)c1ccc(Nc2nnc(SC3CCOC3=O)s2)cc1 (stereo not given)	–	–	–	–	–	52	76
Cc1cccc(NC(=O)c2nc[nH]c2C(=O)N[C@@H](CC(C)C)C(=O)OC(C)(C)C)c1	–	–	–	–	–	52	–
O=C1NC(Cc2ccc(O)cc2)c2nc3ccc(Cl)cc3c(=O)n2-c2ccc(Cl)cc21 (stereo not given)	·	–	·	·	–	–	·
O=C1S/C(=C/c2ccc(N3CCOCC3)o2)C(=O)N1Cc1ccc(F)cc1	–	–	–	–	–	–	·
C/C(CC(=O)Nc1ccc(Cl)cc1C(F)(F)F)=N\NC(=O)c1cccs1	–	–	–	–	–	–	·
COc1ccc(CN=CC2=C(O)CNC2=O)cc1	–	–	–	–	–	–	·
COc1ccc(-c2cc(-c3cc(C)ccc3O)[nH]n2)cc1	14	–	–	–	–	44	–
COC(=O)c1c(NC(=O)COC(=O)c2ccc(O)cc2)sc2c1CCCCC2	18	–	–	–	–	43	–
C[C@H](NC(=O)c1[nH]cnc1C(=O)Nc1ccc(Cl)cc1)c1ccccc1	24	–	–	·	–	51	–
CC(C)C[C@H](NC(=O)c1[nH]cnc1C(=O)Nc1ccc(Cl)cc1)C(=O)OC(C)(C)C	–	–	–	–	–	56	–
Cc1ccc(CNC(=O)c2ccc(S(=O)(=O)N(C)C)cc2)n1C	–	–	–	–	–	–	·
SMILES	GRIN3A LBD mod	AHR activator	H9c2 protect	AI-2 QS mod	Mot1-301 SUMO	NTR1 agonist	NTR1 ag conf
CCCCCc1cc(=O)oc2c(C(CCN3CCCC(C)C3)c3ccc(N(C)C)cc3)c(OC)cc(OC)c12 (stereo not given)	–	–	–	–	–	51	53
COc1cc2c3nnc(-c4ccc(F)cc4)c-3cn(Cc3ccccc3)c2cc1OC	–	–	–	–	–	49	84
Cc1ccc(-n2nnc3c(=O)oc4ccccc4c32)cc1	–	–	–	–	–	58	–
CC(C)c1nnc(NC(=O)CCC2CCCCC2)s1	–	–	–	–	–	41	–
CCNC(=O)C1CCCN(C(=O)c2ccc(F)c(Cl)c2)CC1 (stereo not given)	·	·	–	·	·	·	·
CCc1nn(CCCC(=O)N2CCN(c3cccc(C)c3C)CC2)c(=O)c2cc3occc3n12	–	–	–	–	–	–	·
Cc1ccc([N+](=O)[O-])c(OCCN2CCNCC2)c1	–	–	–	–	–	–	·
CC1CCCC(C)N1C(=O)COC(=O)c1cncc(Br)c1 (stereo not given)	–	–	–	·	–	–	·
O=C(N/N=C/c1ccc([N+](=O)[O-])o1)c1cc(-c2ccncc2)nc2ccccc12	–	–	–	–	–	–	·
O=[N+]([O-])c1ccc(O)c(C=Nc2cccc3ncccc23)c1	–	–	–	–	–	–	·
O=C(Nc1ccc(Cl)cc1)c1nc[nH]c1C(=O)NCc1ccccc1	24	–	–	·	–	50	–
O=C(Nc1ccccc1)N1CCN(c2cccc(C(F)(F)F)c2)CC1	–	–	–	–	–	–	·
Cc1cc(C)n(-c2nc(N(c3ccccc3)c3ccccc3)nc(-n3nc(C)cc3C)n2)n1	34	–	–	–	–	84	75
Nc1ccccc1C(=O)NC1CCCNC1=O (stereo not given)	–	–	–	–	–	–	·
O=C(Nc1ccc(Cl)c(C(F)(F)F)c1)NC1CC2CCCC(C1)N2Cc1ccccc1 (stereo not given)	–	–	·	–	–	44	–
O=C(Nc1cc(S(=O)(=O)N2CCOCC2)ccc1N1CCCC1)c1ccccc1C(F)(F)F	–	·	·	·	·	·	·
O=[N+]([O-])c1ccc(S(=O)(=O)NCC(c2ccco2)N2CCc3ccccc3C2)cc1 (stereo not given)	–	–	–	–	–	–	·
CN(C)S(=O)(=O)c1ccc(-c2csc(N/N=C/c3ccco3)n2)cc1	–	–	–	–	–	71	78
O=C(COC(=O)/C=C/C(=O)OCC(=O)NC12CC3CC(CC(C3)C1)C2)NC12CC3CC(CC(C3)C1)C2	–	–	–	–	–	85	40
O=C(NCCc1ccc(Cl)cc1)c1cnccn1	–	–	–	–	–	–	·
COc1ccc(C=C2C=C(C(C)(C)C)C(=O)C(C(C)(C)C)=C2)cc1OC	–	–	–	–	–	41	–

Assay outcomes (PubChem)
